Source: PubChem
C diff growth: inhibitors of Clostridium difficile growth; Clostridium difficile clinical isolate growth, OD600, 24 h; stronger effect = lower value; growth activity, negative = inhibition, % at 16 µg/mL (by protocol); hit rate 0.25% among 86,000; AID 1259249;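 active = mean growth activity at or below -80% and every replicate also at or below -80%; inconclusive = mean at or below -80% but some replicate above -80%; inactive = mean growth activity above -80%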;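 also: 0% = DMSO wells and -100% = levofloxacin 16 µg/mL wells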
Pf Dd2 inh: blocks growth of Plasmodium falciparum Dd2 parasites | P. falciparum Dd2 growth, SYBR Green, 72 h; stronger effect = lower value | activity change, % at 10 µM | hit rate 2.3% among 94,000 | AID 1159554; in the data active = activity change below about -80%; inconclusive = no clear call, values can overlap the other calls
T cruzi growth-1: blocks T. cruzi growth in NIH3T3 culture. T. cruzi beta-gal in NIH3T3, GalScreen luminescence, 90 h. hit rate 5.9% among 77,000. inhibition, % at 8.34 µM;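 active = mean inhibition above about 93%, with at least 55% of replicates each passing it, limit read from the data, passing the limit was not always enough; inconclusive = only one of those two conditions holds; inactive = neither condition holds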
T cruzi growth-2: Trypanosoma cruzi proliferation inhibition; AID 651739; hit rate 72% among 5,600; inhibition, % at 8.35 µM; shares compounds with T cruzi growth-1; T. cruzi beta-gal in NIH3T3, GalScreen luminescence, 90 h;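 active = mean replicate inhibition above about 95% and at least 55% of replicates individually reaching it, limit read from the data; inconclusive = only one of the two criteria is met; inactive = neither criterion is met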
T cruzi growth-3: blocks T. cruzi growth in NIH3T3 host cells; inhibition, % at 2.09 µM; hit rate 21% among 5,600; shares compounds with T cruzi growth-1; T. cruzi beta-gal in NIH3T3, GalScreen luminescence, 90 h;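 active = mean inhibition above about 95%, with at least 55% of replicates also reaching it, limit read from the data; inconclusive = meets just one of the two conditions; inactive = meets neither condition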;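 also: plate controls were neutral control median for no effect and positive control median for full effect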
3T3 cytotox: NIH/3T3 (mouse) viability loss; shares compounds with T cruzi growth-1; NIH/3T3 viability, CellTiter-Glo ATP luminescence, 90 h; cytotoxicity (signal decrease), % at 8.35 µM; hit rate 14% among 5,600;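 active = mean signal decrease across replicates above about 35% based on untreated-well scatter, with enough replicates individually passing, limit read from the data; inconclusive = no rule stated though some were filed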;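 also: 0% = median of neutral control wells and 100% = median of positive control wells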
3T3 cytotox 2: NIH/3T3 (mouse) viability loss | AID 651744 | NIH/3T3 viability, CellTiter-Glo ATP luminescence, 90 h | hit rate 56% among 5,600 | shares compounds with T cruzi growth-1 | inhibition, % at 24.9 µM;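 active = mean loss of cell viability signal at or above a set limit, and enough replicates individually reaching it; inconclusive = meets only the mean limit or only the replicate share; inactive = meets neither condition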;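 also: 0% = median of neutral control wells and 100% = median of positive control wells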
* hit, by the source's call; u = inconclusive; x = not tested or not shown. Hits are enriched below; roughly 6.7% of the tested compounds scored in any of these assays.

SMILES | C diff growth | Pf Dd2 inh | T cruzi growth-1 | T cruzi growth-2 | T cruzi growth-3 | 3T3 cytotox | 3T3 cytotox 2
COc1ccc(CN(C)C[C@H]2OCCCC[C@@H](C)Oc3ccc(NC(=O)Nc4ccc(F)cc4)cc3C(=O)N([C@H](C)CO)C[C@H]2C)cc1 | 10 | -58 | 86 | x | x | x | x
COc1ccc2c3c(n(C)c2c1)[C@H](CO)N(C(=O)Nc1ccc(F)cc1)CC31CCN(Cc2ccccc2F)CC1 | 4 | -76 | x | x | x | x | x
CC(C)C#Cc1ccc2c(c1)O[C@@H](CN(C)C(=O)Cc1ccccn1)[C@@H](C)CN([C@H](C)CO)S2(=O)=O | 2 | -41 | 42 | x | x | x | x
CC(C)C#Cc1ccc2c(c1)O[C@H](CN(C)C(=O)C1CCC1)[C@H](C)CN([C@H](C)CO)S2(=O)=O | x | -23 | 82 | x | x | x | x
C[C@@H]1CN([C@@H](C)CO)C(=O)c2cc(NC(=O)Nc3cccc4ccccc34)ccc2O[C@@H]1CN(C)Cc1ccccc1 | 4 | 5 | 66 | x | x | x | x
COc1ccc(S(=O)(=O)N(C)C[C@@H]2OCCCC[C@@H](C)Oc3ccc(NS(=O)(=O)c4ccc(F)cc4)cc3C(=O)N([C@@H](C)CO)C[C@@H]2C)cc1 | 7 | -64 | 112* | 101* | 65 | -1 | 53*
C[C@H]1CN([C@@H](C)CO)C(=O)c2cc(C3=CCCCC3)cnc2O[C@H]1CN(C)Cc1cccc(F)c1 | 12 | -4 | 110* | 105* | 6 | 22 | 35*
CCCNC(=O)N(C)C[C@@H]1Oc2cc(-c3ccncc3)ccc2S(=O)(=O)N([C@H](C)CO)C[C@H]1C | -2 | -1 | 107* | 87 | 76 | 1 | 13
CC(C)CC#Cc1ccc2c(c1)O[C@@H](CN(C)C(=O)c1ccccc1)[C@@H](C)CN([C@@H](C)CO)S2(=O)=O | 15 | -70 | 120* | 102* | 88 | 27 | 103*
COC(=O)C[C@H]1C[C@H]2c3cc(NS(=O)(=O)c4ccc(F)cc4)ccc3O[C@H]2[C@H](CO)O1 | 2 | 0 | -52 | x | x | x | x
CNC[C@H]1OCCCC[C@H](C)Oc2ccc(NS(=O)(=O)c3ccc(OC)cc3)cc2C(=O)N([C@@H](C)CO)C[C@H]1C | -1 | x | 4 | x | x | x | x
C[C@H](O)C#Cc1ccc([C@H]2[C@H]3CN(S(=O)(=O)c4ccccc4)CCCCN3[C@H]2CO)cc1 | 1 | -9 | u | 97* | 20 | 3 | 6
C[C@@H]1CCCCO[C@H](CN(C)C(=O)Nc2cccc3ccccc23)[C@H](C)CN([C@H](C)CO)C(=O)c2cc(N(C)C)ccc2O1 | 3 | -53 | 99* | 96* | 23 | 11 | 13
COc1ccc(CN(C)C[C@H]2Oc3c(NC(=O)c4ccc(-c5nccs5)cc4)cccc3C(=O)N([C@@H](C)CO)C[C@@H]2C)cc1 | 33 | -66 | 11 | x | x | x | x
C[C@@H]1CN([C@@H](C)CO)C(=O)c2cccc(NC(=O)c3ccc(-c4nccs4)cc3)c2O[C@H]1CN(C)C(=O)Nc1ccc(F)cc1 | -3 | -27 | 4 | x | x | x | x
Cn1cnc(S(=O)(=O)N2CCCCN3[C@H](CO)[C@H](c4ccc(-c5cccc(F)c5)cc4)[C@H]3C2)c1 | -10 | 25 | -23 | x | x | x | x
CN1C(=O)c2cc(NC(=O)c3cccc(F)c3)ccc2OC[C@H]2O[C@H](CC(=O)NCc3ccccc3)CC[C@H]21 | 0 | -4 | 42 | x | x | x | x
COc1ccc(S(=O)(=O)Nc2ccc3c(c2)C(=O)N([C@H](C)CO)C[C@H](C)[C@@H](CN(C)Cc2ccccc2)OCCCC[C@H](C)O3)cc1 | -1 | 15 | -29 | x | x | x | x
O=C(NCCc1ccccc1)[C@H]1[C@H](CO)[C@H]2Cn3c(cccc3=O)[C@@H]1N2C(=O)C1CCC1 | -4 | 0 | 99* | 66 | 21 | 10 | -11
C[C@H]1CN([C@@H](C)CO)S(=O)(=O)c2ccc(C3=CCCC3)cc2O[C@@H]1CN(C)Cc1cccc(C(=O)O)c1 | -4 | -31 | 84 | x | x | x | x
COc1ccccc1C#Cc1ccc([C@H]2[C@@H](CO)N(C(=O)C3CC3)[C@H]2C#N)cc1 | 15 | u | 89 | x | x | x | x
Cc1cccc(-c2ccc([C@H]3[C@@H](CO)N4CCCCN(C(=O)c5ccc6c(c5)OCO6)C[C@@H]34)cc2)c1 | -5 | 9 | u | 111* | 99* | u | 90*
C[C@@H]1CN([C@@H](C)CO)C(=O)c2cc(C#CCC3CCCC3)cnc2O[C@H]1CN(C)Cc1ccccn1 | -34 | -50 | 110* | 105* | 47 | 2 | 104*
C/C=C/c1ccc([C@@H]2[C@@H](CO)N[C@@H]2CN(C)S(=O)(=O)c2ccccc2)cc1 | 19 | -6 | 14 | x | x | x | x
CO[C@H]1CN(C)C(=O)c2cc(NC(=O)NC3CCCCC3)ccc2OC[C@@H](C)NC[C@@H]1C | x | x | -21 | x | x | x | x
SMILES | C diff growth | Pf Dd2 inh | T cruzi growth-1 | T cruzi growth-2 | T cruzi growth-3 | 3T3 cytotox | 3T3 cytotox 2
C[C@H]1CN([C@@H](C)CO)C(=O)c2cc(C3=CCCCC3)cnc2O[C@@H]1CN(C)C(=O)Nc1ccccc1 | -17 | x | 19 | x | x | x | x
CC(=O)NC[C@@H]1[C@@H](c2ccc(-c3ccccc3)cc2)[C@H](CO)N1C(=O)C1CC1 | 0 | 4 | 99* | 4 | -9 | -7 | -10
C[C@@H]1CN([C@@H](C)CO)S(=O)(=O)c2ccc(-c3ccc(F)cc3)cc2O[C@@H]1CN(C)C(=O)C1CC1 | -11 | -5 | -126 | x | x | x | x
C[C@H](CO)N1C[C@H](C)[C@H](CN(C)C(=O)c2ccncc2)Oc2ncc(C#CC3CC3)cc2C1=O | x | 42 | -3 | x | x | x | x
O=C(c1ccccc1F)N1CC[C@H]2[C@H](CO)Nc3ccc(-c4ccccc4)cc3[C@H]21 | 0 | -3 | 80 | x | x | x | x
CO[C@@H]1CN(C)C(=O)c2ccc(NC(=O)Nc3ccccc3F)cc2OC[C@@H](C)N(C)C[C@H]1C | 3 | -49 | x | x | x | x | x
COc1ccc(S(=O)(=O)N2CCCCN3[C@H](C2)[C@@H](c2ccc(C#CCC(C)C)cc2)[C@@H]3CO)cc1 | 10 | -18 | 65 | x | x | x | x
C[C@H]1CCCCO[C@@H](CN(C)C(=O)Nc2ccc(C(F)(F)F)cc2)[C@@H](C)CN([C@@H](C)CO)C(=O)c2cc(NC(=O)CCC(F)(F)F)ccc2O1 | 0 | -58 | u | 99* | 110* | 17 | 17
COCC#Cc1ccc([C@H]2[C@H]3CN(Cc4cncnc4)CCCCN3[C@H]2CO)cc1 | -8 | 13 | 78 | x | x | x | x
O=C(Nc1ccc2c(c1)[C@H]1C[C@@H](CC(=O)N3CCOCC3)O[C@@H](CO)[C@H]1O2)c1ccc2c(c1)OCO2 | 3 | 25 | 44 | x | x | x | x
O=C(C[C@@H]1CC[C@@H]2[C@H](COC[C@@H](O)CN2C(=O)Nc2cccc(Cl)c2)O1)NCc1ccccc1F | 43 | -5 | 123* | 97* | 18 | -5 | 38*
CC(=O)N1[C@H](CO)[C@@H](c2ccccc2)[C@@H]1CN(CC1CCC1)C(=O)CN(C)C | 1 | -1 | 27 | x | x | x | x
COCC(=O)Nc1ccc2c(c1)OC[C@H](C)N(Cc1cc(F)ccc1F)C[C@@H](C)[C@H](OC)CN(C)C2=O | x | 9 | 97* | 97* | 31 | -7 | 16
